MITF TRPM1 HTS: MITF TRPM1 promoter activation in melanoma cells | SK-MEL-5 TRPM1-promoter luciferase, 24 h; % of positive control, neutral wells = 0 | 0.75% of 300,000 active | activation, % at 12.5 µM;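 active means mean activation of at least 80% with every replicate also reaching 80%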;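 further: 0% = neutral control wells and 100% = parthenolide positive control wells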
esBAF inh: blocks esBAF chromatin remodeling in mouse ES cells. reporter increase, % at 12.5 µM. Bmi1-luciferase knock-in reporter, 24 h; 100% = twice the neutral-well signal. 2% of 350,000 active. AID 602393; in the data active means activation above about 40%;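 further: 0% = median of the plate's neutral control wells and 100% = double that signal; a rise in the Bmi1 reporter signal indicates esBAF inhibition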
FXN GAA850 act: frataxin GAA850 promoter activation; 0.56% of 360,000 active; HEK293 lucGAA850 FXN promoter luciferase reporter, 24 h; percent of 10 µM SAHA response; activation, % at 6 µM;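 active means activation above the average of all compounds screened plus 3 SD, cutoff fixed separately per campaign, cut at about 7.5% in these data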;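 further: 0% = DMSO wells and 100% = 10 µM SAHA wells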
Statin myotox sup: suppression of simvastatin myotoxicity | C2C12 myotubes + simvastatin, ATP luminescence, 48 h; scaled: DMSO 0, geranylgeraniol control 100 | rescue of ATP level, % at 7.49 µM | 0.78% of 330,000 active | AID 602340;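 active means mean ATP rescue above about 67%, or every replicate alone reaching that limit, limit read from the data, passing the limit was not always enough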;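 further: myotubes were challenged with 10 µM simvastatin during compound exposure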
Wnt act: Wnt/beta-catenin pathway activation; 1.2% of 300,000 active; AID 743398; Wnt/beta-catenin reporter cell assay, activator, plate reader; activation, % at 9.35 µM; in the data active means activation above about 30%, passing the limit was not always enough;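 further: 0% = neutral control wells and 100% = positive control wells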
Ring1 derepress: confirmation of esBAF inhibitors: Ring1 de-repression in mouse ESCs; fold change at 33 µM; mouse ESC E14, Ring1 mRNA RT-qPCR fold change; 550 tested, under 10 active; shares compounds with esBAF inh; AID 743176;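 active means Ring1 gene expression raised more than 2-fold over untreated cells in both replicates at either tested dose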;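 further: Ring1 transcript normalised to actin housekeeping signal by TaqMan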
Fgf4 repress: confirmation of esBAF inhibitors: Fgf4 repression in mouse ESCs | shares compounds with esBAF inh | mouse ESC E14, Fgf4 mRNA qPCR fold change; hits give low values | Fgf4 expression fold change at 33 µM | 4% of 550 active | AID 743177;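 active means Fgf4 expression under 0.8 fold of control in both repeat measurements at one or both tested doses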;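 further: Fgf4 transcript normalised to actin in duplex TaqMan qPCR; cells exposed to compound for 24 h before lysis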
esBAF Bmi1 qPCR: de-represses Bmi1 in mouse ESCs, confirming esBAF inhibition; shares compounds with esBAF inh; mouse ESE14 ES cells, Bmi1 mRNA qPCR fold; hits give high values; fold change at 33 µM; 550 tested, under 10 active; AID 743180;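 active means Bmi1 expression fold change above 6 at either tested concentration, seen in replicate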;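 further: higher fold means more Bmi1 de-repression and stronger esBAF inhibition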
A549 tox SP: cytotoxicity in A549 cells; shares compounds with esBAF inh; plate reader; cell viability change % (negative = cytotoxic), % at 25 µM, hits read low; 550 tested, under 10 active; call rule not given here
HepG2 cytotox SP: kills or reduces viability of HepG2 cells; shares compounds with esBAF inh; HepG2 cytotoxicity, plate reader; hits give low values; activity change, negative = inhibition, % at 25 µM; 4% of 550 active; in the data active means activity change below about -50%
HEK293 cytotox SP: HEK293 cell cytotoxicity at single point; shares compounds with esBAF inh; plate reader; activity change, negative = inhibition, % at 25 µM, hits read low; 3% of 550 active; AID 743190; in the data active means activity change below about -38%, passing the limit was not always enough
An asterisk follows results filed as active; ? = inconclusive; / = no result shown. In the library only some 3.3% were active in any assay of this set; here they are far more common.

SMILES	MITF TRPM1 HTS	esBAF inh	FXN GAA850 act	Statin myotox sup	Wnt act	Ring1 derepress	Fgf4 repress	esBAF Bmi1 qPCR	A549 tox SP	HepG2 cytotox SP	HEK293 cytotox SP
Cc1cccc(-c2noc(Cc3ccc(Cl)cc3)n2)c1	67.5	87.3*	1.8	121.0*	-6.3	1.15	?	1.34	-6.0	-15.6	2.4
CC(O)(c1ccccc1)c1nc(-c2cccc(C(=O)O)c2)cs1 (stereo not given)	/	69.0*	1.4	11.9	27.1	1.1	0.83	1.17	-9.4	2.5	-13.6
O=C(CCN1C(=O)/C(=C/C=C/c2ccccc2)SC1=S)Nc1cccnc1	52.3	66.6*	-0.5	-30.4	21.0	1.2	0.591*	3.99	-10.4	-5.4	-5.0
C[C@H](O)C#Cc1ccc2c(c1)O[C@@H](CN(C)C(=O)C1CCCCC1)[C@H](C)CN([C@H](C)CO)S2(=O)=O	/	-0.5	/	-9.0	/	/	/	/	/	/	/
Cc1noc(C)c1S(=O)(=O)Nc1ccc2c(c1)C(=O)N([C@@H](C)CO)C[C@@H](C)[C@@H](CN(C)S(C)(=O)=O)O2	/	4.5	/	/	/	/	/	/	/	/	/
COc1ccc(C(=O)N2CCc3ccccc32)cc1	/	68.3*	4.9	-3.7	6.2	0.968	0.882	1.51	-4.2	-8.5	-5.9
COc1ccc(NC(=O)Nc2cc(C)ccc2F)cc1	100.7*	123.1*	6.2	-38.6	28.7	0.909	0.929	1.63	-19.4	-34.0	-25.4
COc1ccc(CNC(=O)c2ccc(-c3ccccc3)cc2)cc1	55.8	61.5*	4.2	9.0	/	1.29	1.09	1.41	1.3	-45.8	-3.7
O=C(C[C@H]1CC[C@@H]2[C@H](COC[C@H](O)CN2Cc2ccncc2)O1)NCc1ccccc1Cl	/	-0.5	/	-10.0	/	/	/	/	/	/	/
Cc1c(Cl)cccc1NC(=O)c1cc(C2CC2)on1	43.5	66.5*	1.8	-1.9	7.2	1.49	1.04	1.49	-4.3	-12.9	-13.1
O=C(NCc1csc2ccc(Cl)cc12)Nc1ccccc1	/	-3.6	-0.4	-4.5	27.6	/	/	/	/	/	/
CC(=O)NC[C@H]1[C@@H](c2ccc(-c3cccnc3)cc2)[C@H](CO)N1C(=O)C1CCC1	/	4.4	/	-2.0	/	/	/	/	/	/	/
O=C(Nc1ccn(Cc2ccccc2)n1)c1ccc2c(c1)OCO2	72.3	/	2.2	/	15.9	/	/	/	/	/	/
CN1CCN(C(=O)CSc2nc(-c3ccco3)cc(C(F)(F)F)n2)CC1	-1.8	3.7	0.0	-1.1	-0.6	/	/	/	/	/	/
Cc1ccc(C(=O)Nc2ccc(Br)c(C(F)(F)F)c2)cc1	84.0*	73.6*	5.8	-11.9	/	1.14	0.926	2.8	-4.8	6.9	-55.6*
O=C(c1cccs1)N(C(=O)c1cccs1)c1ccc(Br)cn1	30.5	65.0*	2.2	-7.4	56.3*	0.729	0.967	1.59	-9.4	-36.6	-6.2
CC(=O)c1sc(Nc2ccc(Oc3ccccc3)cc2)nc1C	/	77.4*	/	-0.3	5.7	1.16	0.999	1.81	-12.1	-12.7	-37.5
CC(=O)c1ccc(NC(=O)CN2C(=O)/C(=C/C=C/c3ccccc3)SC2=S)cc1	6.0	/	0.3	/	1.1	/	/	/	/	/	/
Nc1ccc2c(c1)C(=O)c1ccc(N)cc1-2	32.2	76.1*	5.0	9.6	-1.7	1.25	0.939	1.74	-0.5	-3.5	5.8
Cc1ccc(CNC(=O)C2CCC(=O)N(CCc3ccc(Cl)cc3)C2)cc1 (stereo not given)	74.8	56.3*	3.7	15.3	7.8	1.19	0.926	1.71	-4.7	3.3	2.1
COC(=O)c1c(-c2ccc(SC)cc2)sc2ccc(OC)cc12	67.6	98.6*	4.4	-9.2	57.8*	1.28	0.829	1.87	5.5	4.4	-5.3
COc1ccc(C(=O)NCCS(=O)(=O)NCCc2ccccc2)cc1	66.1	55.8*	3.1	18.7	-0.7	1.28	1.16	1.42	-0.9	-12.3	-10.2
